Out of some 5,500 compounds screened, about 2,000 (36%) were called active. Another 18% or so got no clear call; they are omitted. No stated cut-off is given here; in the data, active means normalized growth mostly below about 0.91 (no sharp cut-off); inconclusive means no clear call, values can overlap the other calls; inactive means mostly above about 0.92. The list shows a part of the results.
Test: chemical genetic growth profiling, strain panel (AID 1159580);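 further: tested at 20 µM; growth read once vehicle control cultures reached saturation at 30 °C; 1 = growth at the plate median or of vehicle wells; lower values mean less growth of the strain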
Conditions: growth OD

Measured: normalized growth

O=[N+]([O-])c1ccc(O)c([N+](=O)[O-])c1
active: S. cerevisiae deletion strains, locus YKL009W, strain mrt4, hits give low values 0.249 | S. cerevisiae deletion strains, locus YKL068W, hits give low values 0.354 | S. cerevisiae deletion strains, locus YKL085W, strain MDH1 (second series), hits give low values 0.192 | S. cerevisiae deletion strains, locus YKL085W, strain MDH1, hits give low values 0.192 | S. cerevisiae deletion strains, locus YKL160W, strain elf1, hits give low values 0.87 | S. cerevisiae deletion strains, locus YKL190W, strain CNB1, hits give low values 0.795 | S. cerevisiae deletion strains, locus YKR001C, strain vps1, hits give low values 0.691 | S. cerevisiae deletion strains, locus YKR026C, strain gcn3, hits give low values 0.77 | S. cerevisiae deletion strains, locus YKR091W, strain srl3, hits give low values 0.808 | S. cerevisiae deletion strains, locus YLL001W, strain dnm1, hits give low values 0.793 | S. cerevisiae deletion strains, locus YLL026W, hits give low values 0.816 | S. cerevisiae deletion strains, locus YLL041C, strain sdh2, hits give low values 0.82 | S. cerevisiae deletion strains, locus YLR027C, strain aat2, hits give low values 0.819 | S. cerevisiae deletion strains, locus YLR058C, strain SHM2, hits give low values 0.802 | S. cerevisiae deletion strains, locus YLR102C, strain apc9, hits give low values 0.691 | S. cerevisiae deletion strains, locus YLR113W, strain HOG1, hits give low values 0.214 | S. cerevisiae deletion strains, locus YLR221C, strain rsa3, hits give low values 0.786 | S. cerevisiae deletion strains, locus YLR258W, strain gsy2, hits give low values 0.843 | S. cerevisiae deletion strains, locus YLR262C, strain YPT6 (second series), hits give low values 0.833 | S. cerevisiae deletion strains, locus YLR268W, strain sec22, hits give low values 0.736 | S. cerevisiae deletion strains, locus YLR320W, strain mms22, hits give low values 0.807 | S. cerevisiae deletion strains, locus YLR330W, strain CHS5, hits give low values 0.733 | S. cerevisiae deletion strains, locus YLR342W, strain FKS1, hits give low values 0.855 | S. cerevisiae deletion strains, locus YLR370C, strain arc18, hits give low values 0.814 | S. cerevisiae deletion strains, locus YLR371W, strain rom2, hits give low values 0.718 | S. cerevisiae deletion strains, locus YLR384C, strain iki3, hits give low values 0.798 | S. cerevisiae deletion strains, locus YLR418C, strain cdc73, hits give low values 0.661 | S. cerevisiae deletion strains, locus YML016C, strain PPZ1, hits give low values 0.79 | S. cerevisiae deletion strains, locus YML032C, strain rad52, hits give low values 0.697 | S. cerevisiae deletion strains, locus YML120C, strain ndi1, hits give low values 0.781 | S. cerevisiae deletion strains, locus YML124C, strain tub3, hits give low values 0.701 | S. cerevisiae deletion strains, locus YMR058W, strain fet3, hits give low values 0.793 | S. cerevisiae deletion strains, locus YMR078C, strain ctf18, hits give low values 0.68 | S. cerevisiae deletion strains, locus YMR129W, hits give low values 0.77 | S. cerevisiae deletion strains, locus YMR205C, strain PFK2, hits give low values 0.852 | S. cerevisiae deletion strains, locus YMR223W, strain ubp8, hits give low values 0.776 | S. cerevisiae deletion strains, locus YMR231W, strain pep5, hits give low values 0.761 | S. cerevisiae deletion strains, locus YMR263W, strain SAP30, hits give low values 0.783 | S. cerevisiae deletion strains, locus YNL067W, strain RPL9B, hits give low values 0.779 | S. cerevisiae deletion strains, locus YNL071W, strain lat1, hits give low values 0.826 | S. cerevisiae deletion strains, locus YNL128W, strain TEP1, hits give low values 0.842 | S. cerevisiae deletion strains, locus YNL153C, strain GIM3, hits give low values 0.786 | S. cerevisiae deletion strains, locus YNL183C, strain NPR1, hits give low values 0.179 | S. cerevisiae deletion strains, locus YNL209W, strain ssb2, hits give low values 0.829 | S. cerevisiae deletion strains, locus YNL233W, strain BNI4, hits give low values 0.75 | S. cerevisiae deletion strains, locus YNL250W, strain rad50, hits give low values 0.265 | S. cerevisiae deletion strains, locus YNL271C, strain bni1, hits give low values 0.31 | S. cerevisiae deletion strains, locus YNL298W, strain CLA4, hits give low values 0.251 | S. cerevisiae deletion strains, locus YNL307C, strain MCK1, hits give low values 0.635 | S. cerevisiae deletion strains, locus YNL322C, strain KRE1 (second series), hits give low values 0.651 | S. cerevisiae deletion strains, locus YNL322C, strain KRE1, hits give low values 0.798 | S. cerevisiae deletion strains, locus YNR049C, strain mso1, hits give low values 0.779 | S. cerevisiae deletion strains, locus YNR052C, strain pop2, hits give low values 0.728 | S. cerevisiae deletion strains, locus YOL147C, strain pex11, hits give low values 0.693 | S. cerevisiae deletion strains, locus YOR001W, strain rrp6, hits give low values 0.841 | S. cerevisiae deletion strains, locus YOR061W, strain CKA2, hits give low values 0.819 | S. cerevisiae deletion strains, locus YOR069W, strain VPS5, hits give low values 0.759 | S. cerevisiae deletion strains, locus YOR070C, strain gyp1, hits give low values 0.836 | S. cerevisiae deletion strains, locus YOR080W, strain dia2, hits give low values 0.812 | S. cerevisiae deletion strains, locus YOR083W, strain WHI5, hits give low values 0.831 | S. cerevisiae deletion strains, locus YOR136W, strain idh2, hits give low values 0.845 | S. cerevisiae deletion strains, locus YOR144C, strain elg1, hits give low values 0.709 | S. cerevisiae deletion strains, locus YOR184W, strain ser1, hits give low values 0.799 | S. cerevisiae deletion strains, locus YOR231W, strain MKK1, hits give low values 0.266 | S. cerevisiae deletion strains, locus YOR265W, strain rbl2, hits give low values 0.832 | S. cerevisiae deletion strains, locus YOR290C, strain snf2, hits give low values 0.826 | S. cerevisiae deletion strains, locus YOR316C, strain cot1, hits give low values 0.726 | S. cerevisiae deletion strains, locus YPL051W, strain arl3, hits give low values 0.843 | S. cerevisiae deletion strains, locus YPL055C, strain LGE1, hits give low values 0.753 | S. cerevisiae deletion strains, locus YPL078C, strain atp4, hits give low values 0.737 | S. cerevisiae deletion strains, locus YPL106C, strain sse1, hits give low values 0.736 | S. cerevisiae deletion strains, locus YPL240C, strain hsp82, hits give low values 0.813 | S. cerevisiae deletion strains, locus YPL241C, strain CIN2, hits give low values 0.812 | S. cerevisiae deletion strains, locus YPL256C, strain CLN2, hits give low values 0.256 | S. cerevisiae deletion strains, locus YPR119W, strain clb2, hits give low values 0.697 | S. cerevisiae deletion strains, locus YPR141C, strain kar3, hits give low values 0.309 | S. cerevisiae deletion strains, locus YPR163C, strain tif3, hits give low values 0.656 | S. cerevisiae deletion strains, locus YPR167C, strain met16, hits give low values 0.719 | S. cerevisiae deletion strains, strain wtn01, hits give low values 0.755 | S. cerevisiae strains, strain wild type, hits give low values 0.799
inactive: S. cerevisiae deletion strains, locus YLR039C, strain RIC1, hits give low values 0.841 | S. cerevisiae deletion strains, locus YLR262C, strain YPT6, hits give low values 0.932 | S. cerevisiae deletion strains, locus YLR342W, strain FKS1 (second series), hits give low values 0.851 | S. cerevisiae deletion strains, locus YLR357W, strain rsc2, hits give low values 0.855 | S. cerevisiae deletion strains, locus YMR125W, strain sto1, hits give low values 0.898 | S. cerevisiae deletion strains, locus YMR307W, strain GAS1, hits give low values 0.819 | S. cerevisiae deletion strains, locus YNL248C, strain rpa49, hits give low values 0.937 | S. cerevisiae deletion strains, locus YOL006C, strain TOP1, hits give low values 0.9 | S. cerevisiae deletion strains, locus YOL012C, strain htz1 0.683 | S. cerevisiae deletion strains, locus YOR106W, strain vam3, hits give low values 0.87 | S. cerevisiae deletion strains, locus YOR270C, strain vph1, hits give low values 0.901

From PubChem BioAssay AID1159580 (chemical genetic matrix, 2015)
